Screens from PubChem BioAssay.
A549 tox = A549 cytotoxicity, counter-screen for Nrf2 inhibitors; A549 ARE-Fluc cells, CellTiter-Fluor viability, 18-24 h; Potency, µM (series often up to 46 µM), for inactives: at the top dose activity change, negative = cytotoxicity, hits mostly inhibitors; 390,000 compounds, 0.16% hits; AID 504648; note: % is set by controls: 0 for no effect and ±100 for the full control effect
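Cytotoxicity counterscreen: CellTiter-Fluor fluorescence was measured in A549 ARE_Fluc cells after 18-24 h of compound exposure in a concentration series. The subsequent BugLite luminescent read reports ARE-luciferase activity.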
Nrf2 activator = activates Nrf2 signaling. AREc32 ARE-luciferase reporter (MCF7-derived line), luminescence, 24 h. Potency, µM (doses to about 46.1 µM), for the others: top-dose activation, hits mostly activators. 410,000 compounds, 0.31% hits. AID 624171; note: % of control where 0% means no effect; nearly all actives have a fitted effect of over 65% in size
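Luminescent ARE reporter assay in AREc32_Fluc cells: overnight plating at 37 deg C, 24 hr compound incubation, Steady-Glo added, 30 min RT before reading.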
ATXN2 expr inh = ATXN2 expression inhibition; 360,000 compounds, 0.72% hits; HEK-293 ATXN2-luciferase reporter, luminescence, 24 h; Potency, µM (titrated, usually from 57 µM), for inactives: at the top dose activity change, negative = inhibition, most hits filed as inhibitors; note: % is set by controls: 0 for no effect and ±100 for the full control effect; nearly all actives have a fitted effect of over 55% in size
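qHTS (up to 57 uM final) was run with 24 h compound exposure of reporter cells at 37 °C. Each well was multiplexed: SteadyGlo luminescence measured ATXN2-luciferase expression after a fluorogenic Gly-Phe-AFC viability readout (25 uM final).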
ATXN viability = reduces viability in counter-screen for ATXN expression inhibitors. AID 651635. Potency, µM (highest dose often 56.7 µM), hits mostly cytotoxic. S2 cells (HEK-293 line with an ATXN2-luciferase reporter) viability, CellTiter-Fluor protease fluorescence, 24 h. 400,000 compounds, 0.49% hits; note: nearly all actives have a fitted effect of over 40% in size
Nrf2 block = Nrf2 pathway inhibition | A549 ARE-Fluc reporter, luciferase luminescence, 18-24 h | Potency, µM (doses to about 46 µM), without a hit: top-dose activity change, negative = inhibition, actives largely listed as inhibitors | 360,000 compounds, 2.1% hits; note: % is set by controls: 0 for no effect and ±100 for the full control effect; nearly all actives have a fitted effect of over 60% in size
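Nrf2 activity is the BugLite luminescence, read 15 min after reagent at room temperature, following CellTiter-Fluor cytotoxicity readout (30 min, 37C). Compound titrations were applied for 18-24 h to 5000 A549 ARE_Fluc cells/well in 5% FBS OPTI-MEM.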
An asterisk follows results filed as active; i = inactive; ? = inconclusive; · = not tested or not shown; [ ] = remark or other dose. In the library only some 2.9% were active in any assay of this set; here they are far more common. Calls come from the whole dose curve; as a rule, active = well fitted curve in the direction sought with a large enough effect; inconclusive = small, poorly fitted or top-dose-only effect, or another doubt; inactive = no such curve, though single readings can be large; an effect the other way counts as inactive or inconclusive. Potency is the fitted concentration of half-maximal effect.

SMILES | A549 tox | Nrf2 activator | ATXN2 expr inh | ATXN viability | Nrf2 block
Cc1ccc(-n2ncc3c(SCc4cccc(C)c4)ncnc32)cc1 | 1% | 0% | 44% | i | 5%
COc1cccc(CNC(=O)c2c(OC)cc(=O)n3c2CCN(C(=O)c2cc(C)ccc2C)CC3)c1 | · | · | · | i | ·
O=C1/C(=C/c2ccccc2[N+](=O)[O-])COc2ccccc21 | ? | ? | 21µM* | 24µM* | ?
CCOc1ccc(Nc2oc(-c3ccc(Cl)cc3)nc2C#N)cc1 | 21µM* | 3% | 23% | ? | 2%
Cc1noc(C)c1-c1ccc2ncnc(NCc3ccc(-c4ccccc4)cc3)c2c1 | -12% | · | · | · | 12µM*
COc1ccc(-c2nc(-c3ccc4c(c3)OCO4)[nH]c2-c2ccc(OC)cc2)cc1 | ? | 1% | -20% | ? | 26µM*
O=C(Nc1cccc(S(=O)(=O)N2CCOCC2)c1)c1cc2ccccc2o1 | ? | 3% | -5% | i | ?
C[C@@H](O)[C@H]1C(=O)N2C(C(=O)O)=C([C@H]3CCCO3)S[C@H]12 | · | · | 2% | i | ·
COc1ccccc1NC(=O)CN(C)S(=O)(=O)c1ccc2c(c1)c(=O)n(C)c(=O)n2C | 2% | 0% | 8% | i | 16%
O=c1c2ccccc2oc2cc(Br)ccc12 | 2% | ? | 16% | i | ?
COc1cc2c(O)c3c(c(-c4ccc5c(c4)OCO5)c2cc1OC)C(=O)OC3 | 18µM* | 6% | ? | ? | ?
O=c1c2ccccc2nc(N/N=C/c2c(O)ccc3ccccc23)n1O | ? | 5% | ? | i | 6.5µM*
O=C(CCCN1C(=O)/C(=C\c2cccc(Br)c2)SC1=S)Nc1cccnc1 | ? | 10µM* | ? | ? | ?
Cc1ccc(CON=C2CCN(c3ncc(C(F)(F)F)cc3Cl)CC2)cc1 | 15% | 0% | -10% | i | -16%
COc1ccc(-c2cc(-c3ccccc3)c(C#N)c(S(C)=O)n2)cc1 (stereo unspecified) | -16% | ? | 28µM* | ? | ?
CC(C)Oc1cccc(C2CC(=O)Nc3cc4c(cc32)OCO4)c1 (stereo unspecified) | -19% | 1% | -24% | ? | 16µM*
c1ccc2nc(-c3ccncc3)ccc2c1 | -13% | 0% | 46% | i | 4%
Cc1cccc(COCC(Cc2ccccc2)N2CCN(C(=O)c3cccc(Cl)c3)CCC2=O)c1 (stereo unspecified) | ? | 5% | 0% | ? | 21µM*
Cc1ccnc2c1ccc1ccccc12 | 1% | 1% | -1% | i | 5%
Cc1ccc(N(C)S(=O)(=O)c2cccc(C(=O)Nc3ccc(N4CCOCC4)cc3)c2)cc1 | 7% | 2% | ? | i | ?
CS(=O)(=O)N1CCc2cc(-c3csc(NC(=O)Cc4ccccc4)n3)ccc21 | -19% | 3% | -32% | i | 21µM*
O=[N+]([O-])c1c(Nc2ccccn2)cc(Cl)c2nonc12 | 18µM* | -3% | 28µM* | ? | ?
O=C(NCC1Cc2cccc(-c3ccccn3)c2O1)c1cnn2cccnc12 (stereo unspecified) | · | · | · | i | ·
COc1cccc(C2CC(c3ccc(Br)cc3)=NN2C(=O)c2ccncc2)c1OC (stereo unspecified) | -15% | 3% | -17% | i | 18µM*
CCCN(CCC)C(=O)c1cc2c(=O)[nH]c3ccc(C)cc3c2s1 | -22% | -1% | · | ? | 18µM*
SMILES | A549 tox | Nrf2 activator | ATXN2 expr inh | ATXN viability | Nrf2 block
CCOC(=O)c1ccccc1NC(=O)c1sc2ccccc2c1Cl | -2% | 4% | 9% | i | ?
CCOC(=O)c1c(C)[nH]c(C)c1S(=O)(=O)N1CCC(C(=O)Nc2ccc(OC)c(OC)c2)CC1 | 24% | 0% | 2% | i | ·
CCc1nc2c(OCc3ccc(Cl)cc3Cl)cccn2c1N(C)C(C)=O | · | -1% | 18µM* | · | ·
O=C(COc1ccc2ccccc2c1)NC1CC(=O)N(c2cccc(F)c2)C1 (stereo unspecified) | 15% | 2% | · | · | ·
CCn1cnc2c(Nc3ccc(CCC(=O)N=C(N)N)cc3)nc(C#N)nc21 | -5% | · | · | · | 9%
O=C(CC1(O)C(=O)Nc2cc(Cl)cc(Cl)c21)c1ccncc1 (stereo unspecified) | 2% | ? | ? | 25µM* | 2%
CCCc1cc(=O)[nH]c(Nc2ccccc2O)n1 | 0% | 11µM* | 0% | i | 0%
O=C(C1CC1)N1CC[C@@H](Cn2c(-c3ccc(-c4ccc5occc5c4)cc3)nc3cnccc32)C1 | · | · | -19% | · | ·
O=C(N/N=C\c1ccco1)Nc1cccc(Cl)c1 | -8% | 5µM* | 83% | i | ?
COc1ccccc1Cc1c(-c2ccco2)nc2c(C)cc(Br)cn12 | · | ? | 8.9µM* | ? | ·
Cc1ccc(NC(=O)COc2cccc(-n3cnnn3)c2)cc1S(=O)(=O)N1CCOCC1 | 0% | 1% | · | i | 23µM*
O=C(CCCC(=O)c1ccc(O)cc1)c1ccc(O)cc1 | -3% | 0% | 91% | i | ?
Cc1ccc(CSC(Nc2ccc(F)cc2)=C(C#N)C#N)cc1 | ? | 26% | -29% | i | 21µM*
N#CC(c1ccc(Cl)cc1)c1ccc2c(C(F)(F)F)cc(C(F)(F)F)nc2n1 (stereo unspecified) | 5.8µM* | 17% | 0.71µM* | 2µM* | 1.5µM*
CN(C)C(=S)SC(=S)N(C)C | · | · | 2.5µM* | 2.5µM* | ·
Cn1nc(C(F)(F)F)c(C(=O)Nc2ccc(F)cc2F)c1Sc1cccc(C(F)(F)F)c1 | 15% | 0% | -10% | i | -12%
CN(C)CCNc1ncnc2ccc(-c3ccc4c(c3)OCO4)cc12 | 6% | · | · | · | 0%
CN1C(=O)Cc2cc([S+](=O)([O-])N3CCN([S+](=O)([O-])c4c(F)cccc4F)CC3)ccc21 | -8% | · | · | · | 15%
COC(=O)/C=C1/S/C(=N/N=C/c2ccco2)NC1=O | -20% | 10µM* | -17% | ? | -5%
CN=c1sc2c(n1C)C(=O)c1ccccc1C2=O | ? | 6% | ? | · | 21µM*
Cc1ccc(Cn2nc(C)c(NC(=O)CSc3nc4c(c(C(F)(F)F)n3)CCc3ccccc3-4)c2C)cc1 | -4% | 0% | ? | · | 9%
Cc1ccc(NC(=O)CCC(=O)N/N=C/c2ccc(O)cc2O)cc1 | 1% | -2% | -16% | i | ?
CCOc1cccc(C2C=C(c3ccc4c(c3)OCO4)NC(c3ccc(Cl)cc3)N2)c1O (stereo unspecified) | 0% | · | · | · | -10%
CSc1cccc(Nc2cc(C(=O)NCCCN(C)c3ccccc3)c3ccccc3n2)c1 | -5% | 3% | 0% | i | ·
Nc1ccc(N)c([N+](=O)[O-])c1 | · | · | 12%[116 µM] | ? | ·
C[n+]1c2n(c3ccccc31)N=C(c1cc(C(C)(C)C)c(O)c(C(C)(C)C)c1)CS2 | ? | -2% | ? | 22µM* | 18µM*
Cc1ccc(CNc2ncnc3ccc(-c4c(C)noc4C)cc23)o1 | 4% | · | · | · | ?
N#Cc1c(N)nc(N)nc1Nc1ccc(Br)cc1 | -6% | 13µM* | 102% | i | ?
